From PubChem
Only a selection was taken, and hits are over-represented in it overall.
Tgondii IFNg: inhibitors of Toxoplasma gondii growth with IFN-gamma; 3.8% of 69,000 active; activity change, negative = inhibition, % (test concentration not listed); Toxoplasma gondii growth in IFN-gamma-treated host cells; active compounds read low; in the data active means activity change below about -70%, passing the limit was not always enough;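 further: host cells are HeLa cells infected with Toxoplasma gondii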
Hits are given with their value.

`CC(C)NC(=O)Cn1nnc(C(N)=O)c1N` gave Tgondii IFNg inactive.
For COc1ccc(C2=NC3(CCN(CC(=O)Nc4cccc(Cl)c4)CC3)NC2=O)cc1 the results were Tgondii IFNg inactive.
Cc1ccccc1NC(=O)C(=O)NCCc1sc(-c2ccc(F)cc2)nc1C was read as Tgondii IFNg inactive.
For Cc1ccc(S(=O)(=O)N2CCC3(CC2)Nc2ccccc2-n2cccc23)c(C)c1 the results were Tgondii IFNg inactive.
Screening O=C(NC1CCCCCC1)c1nc(Nc2ccc(F)cc2)c2ccccc2n1 returned Tgondii IFNg inactive.
For CCCCOc1ccc(C(=O)NCCc2sc(-c3ccc(Cl)cc3)nc2C)cc1 the results were Tgondii IFNg -74.4.
O=c1[nH]c2cc3c(cc2cc1CN(CCO)Cc1nnnn1Cc1ccccc1)OCCO3 was read as Tgondii IFNg -82.
Screening CO[C@H]1CN(C)C(=O)c2cc(NC(=O)c3cnccn3)ccc2OC[C@H](C)NC[C@@H]1C returned Tgondii IFNg inactive.
`CC(C)CN1C[C@@H]2CCNCC[C@H]2S1(=O)=O` gave Tgondii IFNg inactive.
For Cc1ccc(NC(=O)C(=O)N(C)Cc2nc(C3CC3)no2)c(C)c1 the results were Tgondii IFNg inactive.
O=C(NC(=S)Nc1ccc2c(c1)CCC2)c1ccccc1 was read as Tgondii IFNg inactive.
Screening CC(=O)N1C2CCN(c3ncc(C)cn3)CC2C[C@H]1Cn1cncn1 (some centres undefined) returned Tgondii IFNg inactive.
Screening Cc1ccc(NC(=O)c2nnn(Cc3nc(-c4ccccc4)oc3C)c2C)c(C)c1 returned Tgondii IFNg inactive.
`O=C(NCCc1cccnc1)c1ccn(-c2ccc3ccc(-c4cccc(F)c4)cn23)n1` gave Tgondii IFNg inactive.
For CN(Cc1ccccc1)C(=O)c1nc(Nc2ccc(F)cc2)c2ccccc2n1 the results were Tgondii IFNg inactive.
For Cc1nc(-n2cnnc2)ccc1-c1cccc(Cl)c1Cl the results were Tgondii IFNg -84.3.
COc1cc(-c2coc3cc(OC)c(OC)c(OC)c3c2=O)cc(OC)c1OC was read as Tgondii IFNg inactive.
`COc1ccc(-c2nc3c(s2)CN(S(=O)(=O)c2ccc(F)cc2)CC3)cc1OC` gave Tgondii IFNg inactive.
For Cc1nc2c(c(=O)[nH]1)CCN(Cc1cccn1Cc1ccccc1F)C2 the results were Tgondii IFNg inactive.
Screening CCCOc1ccc(CNC(=O)c2nnn(Cc3nc(-c4ccc(C)cc4)oc3C)c2C)cc1 returned Tgondii IFNg inactive.
For N#C/C(=C/c1ccc(O)c(O)c1)C(=O)NCCCc1ccccc1 the results were Tgondii IFNg inactive.
CN(C)C(=O)N1CCN(C)C(c2nnc3ccc(C(=O)NCCc4ccccn4)cn23)C1 (centres undefined) was read as Tgondii IFNg inactive.
`COCc1cnc2n1CCN(C(=O)c1cc3ccccc3o1)C2C` (centres undefined) gave Tgondii IFNg inactive.
For Clc1ccccc1CNc1nc(-c2nnc(-c3ccccc3)o2)nc2ccccc12 the results were Tgondii IFNg inactive.
Screening Cc1nn(C)c(C)c1CN(C(=O)Cc1[nH]nc2ccccc12)C1CC1 returned Tgondii IFNg inactive.
Nc1cc(-c2ncccc2C(=O)N2C[C@H]3CC[C@@H]2C3)c2cc[nH]c2n1 was read as Tgondii IFNg inactive.
`Cc1noc(C)c1Cn1cnc(-c2ccccc2)c1C1CCOC1` (centres undefined) gave Tgondii IFNg inactive.
`Cc1ccccc1Cn1c(CN2CCC(C(=O)NCCCN3CCCC3=O)CC2)cc2ccccc21` gave Tgondii IFNg inactive.
For NCCc1nc(NCCN2CCCCC2CO)c2ccccc2n1 (centres undefined) the results were Tgondii IFNg inactive.
Screening CC1CCN(S(=O)(=O)c2ccc3c(ccc(=O)n3CC(=O)NCCC3=CCCCC3)c2)CC1 returned Tgondii IFNg -77.
Screening CS(=O)(=O)CCNCc1ccc(-c2ccc3ncnc(Nc4ccc(OCc5cccc(F)c5)c(Cl)c4)c3c2)o1 returned Tgondii IFNg -81.3.
Screening Cc1ncsc1CN(Cc1ccccc1)C(=O)c1ncc[nH]1 returned Tgondii IFNg inactive.
`CN(Cc1cnc(-c2ccccn2)nc1)Cc1cccc2ncccc12` gave Tgondii IFNg inactive.
Cn1c(=O)c2nc3ccccc3nc2n(C)c1=O was read as Tgondii IFNg inactive.
For COc1ccc(-c2nc(CN3C(=O)C(O)(c4cccc(F)c4)c4ccccc43)c(C)o2)cc1 (centres undefined) the results were Tgondii IFNg -74.
For COc1cc2c(cc1OC)C(c1sc3ccccc3c1Cl)=NCC2 the results were Tgondii IFNg -113.
`CC[C@H](CO)Nc1nc(NCc2ccc(-c3ccccn3)cc2)c2ncn(C(C)C)c2n1` gave Tgondii IFNg -79.
For O=C(Cc1ccc(F)cc1)N1CCC2C1CC(=O)N2c1cccnc1 (centres undefined) the results were Tgondii IFNg inactive.
`CC(=O)c1ccc(-c2nnc(CCC(=O)N3CCN(c4ccc(C)cc4)CC3C)o2)s1` (centres undefined) gave Tgondii IFNg inactive.
Screening O=C(C[C@@H]1C[C@@H]2C=C[C@H]1C2)NCc1ccccc1-n1cncn1 returned Tgondii IFNg inactive.
